Measured values: PubChem BioAssay (EPA / NIEHS)
Inconclusive results are not listed. The source made the active and inactive calls. Rule for the calls: active = hit-call score of the fitted dose curve at least 0.9, where 1 is the maximum; inconclusive = response in the unintended direction; inactive = score below 0.9.

Read-out: Cytochrome P450 2C19 (Homo sapiens) (UniProt P33261)
Experiment: CLD_CYP2C19_24hr: CellzDirect (CLD) Gene Expression Assay for xenobiotic metabolism (CYP2C19) at 24 hours (AID 2283687);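 note: activity means mRNA induction above DMSO vehicle baseline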
Method: CLD_24hr is a cell-based, multiplexed-readout assay that uses hepatocyte, a human liver primary cell, with measurements taken at 24 hours after chemical dosing in a 96-well plate.CLD_CYP2C19_24hr is one of 16 assay component(s) measured or calculated from the CLD_24hr assay. It is designed to make measurements of mRNA induction, a form of inducible reporter, as detected with chemiluminescence signals by Quantitative Nuclease Protection Assay (qNPA) technology.Data from the assay component CLD_CYP2C19_24hr was analyzed at the endpoint, CLD_CYP2C19_24hr, in the positive analysis fitting direction relative to DMSO as the negative control and baseline of activity. Using a type of inducible reporter, gain-of-signal activity can be used to understand changes in the reporter gene as they relate to the gene CYP2C19. Furthermore, this assay endpoint can be referred to as a primary readout. To generalize the intended target to other relatable targets, this assay endpoint is annotated to the cyp intended target family, where subfamily is xenobiotic metabolism.
Human hepatocyte cultures were treated daily for two consecutive days with fresh dosing solutions containing appropriate concentrations of the 320 ToxCast chemicals (chemical identities were blinded to CellzDirect and other ToxCast collaborators), vehicle control (0.2% DMSO), and positive control inducers as summarized in Table 1. Due to the large number of treatment groups and chemicals examined, the ToxCast chemicals were divided into two groups (spanning two independent cultures of hepatocytes from separate donor preparations (Hu778: ToxCast plates 1 and 2; Hu776: ToxCast plates 3 and 4). Each preparation of human hepatocyte cultures was treated with respective vehicle control, medium only control, set of six positive controls/reference chemicals for the five hepatic receptor pathways, and a subset of eight of the ToxCast chemicals (indoxacarb, pyrithiobac-sodium, norflurazon, cyhalofop-butyl, methomyl, thiram, acetochlor, and propiconazole). These replicate data, coupled with internal replicates designed within the blinded ToxCast chemical library, provided additional data to evaluate interindividual differences between hepatocyte preparations and their potential impact on chemical profiles.Cell morphology and integrity were evaluated using phase-contrast microscopy as an indicator of hepatocyte cell health (Tyson & Green, 1987). Cultures for each treatment group (i.e., media, vehicle [0.2% DMSO], positive control inducers [multiple concentrations], and the ToxCast chemicals [multiple concentrations]) were observed and cell morphology was assessed relative to vehicle control cultures at each harvest time point (0, 6, 24, or 48 h). […] Images were evaluated at the conclusion of the study to assess changes in cell integrity and account for the effects of chemical exposure on uncharacteristic changes in concentration-dependent gene expression profiles. The results from these determinations of apparent cytotoxicity were annotated (yes/no) alongside the corresponding qNPA data for reference.At the conclusion of each treatment period, hepatocyte cultures (96-well) were washed with 1 volume of HBSS, lysed by addition of 25 ul ArrayPlate lysis buffer (HTG, Tucson, AZ), and 70 ul/well of Denaturation Oil, denatured by incubation at 95C for 10 min, and frozen at approximately -70C until analysis by nuclease protection assay (qNPA) (Roberts et al., 2007). For qNPA analysis, cell lysates were thawed at 50C for approximately 30 min, qNPA probes were added, and samples were incubated at 95C for 10 min to begin the detection process by denaturing the target RNA, dissociating the duplexes and secondary structure hybridization. At the conclusion of the hybridization period, S1 nuclease reagent was added to each sample to digest all nonprotected nucleotides at 50C for 60-90 min. […]

Chain of Cytochrome P450 2C19 (Homo sapiens) (P33261 whole entry, looked up): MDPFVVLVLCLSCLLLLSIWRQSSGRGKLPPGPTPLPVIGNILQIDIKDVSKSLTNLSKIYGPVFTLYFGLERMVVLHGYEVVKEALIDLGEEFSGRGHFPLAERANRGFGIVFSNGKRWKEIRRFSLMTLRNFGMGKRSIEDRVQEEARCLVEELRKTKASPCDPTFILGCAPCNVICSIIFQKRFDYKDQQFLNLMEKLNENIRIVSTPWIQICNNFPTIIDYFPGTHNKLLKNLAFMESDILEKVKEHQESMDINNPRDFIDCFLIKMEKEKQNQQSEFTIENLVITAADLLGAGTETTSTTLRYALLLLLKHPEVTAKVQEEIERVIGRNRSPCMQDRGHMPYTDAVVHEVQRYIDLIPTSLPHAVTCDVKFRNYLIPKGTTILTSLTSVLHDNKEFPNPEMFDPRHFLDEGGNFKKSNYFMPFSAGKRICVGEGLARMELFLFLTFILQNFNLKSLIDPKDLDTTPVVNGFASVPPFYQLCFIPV

Compound | outcome
Clc1ccccc1-c1nnc(-c2ccccc2Cl)nn1 | inactive
COC(=O)c1ccccc1S(=O)(=O)NC(=O)N(C)c1nc(C)nc(OC)n1 | inactive
Cc1cc(C)nc(NC(=O)NS(=O)(=O)c2ccccc2C(=O)OC2COC2)n1 | inactive
CC[C@H](C)[C@H]1O[C@]2(C=C[C@@H]1C)C[C@@H]1C[C@@H](C/C=C(\C)[C@@H](O[C@H]3C[C@H](OC)[C@@H](O[C@H]4C[C@H](OC)[C@@H](O)[C@H](C)O4)[C@H](C)O3)[C@@H](C)/C=C/C=C3\CO[C@@H]4[C@H](O)C(C)=C[C@@H](C(=O)O1)[C@]34O)O2 (tested in a mixture with another compound) | inactive
CCC(C)(NC(=O)c1cc(Cl)c(C)c(Cl)c1)C(=O)CCl (centres undefined) | inactive
CCS(=O)(=O)c1cccnc1S(=O)(=O)NC(=O)Nc1nc(OC)cc(OC)n1 | inactive
OCCOc1ccccc1 | inactive
O=C(O)CCCOc1ccc(Cl)cc1Cl | inactive
CC1(C)C(C=C(Cl)Cl)C1C(=O)OC(C#N)c1ccc(F)c(Oc2ccccc2)c1 (centres undefined) | inactive
COc1cc(OC)nc(NC(=O)NS(=O)(=O)c2cc(NC=O)ccc2C(=O)N(C)C)n1 | inactive
CCc1ccc(C(=O)NN(C(=O)c2cc(C)cc(C)c2)C(C)(C)C)cc1 | inactive
CC(C)OC(=O)Nc1cccc(Cl)c1 | inactive
COC(=O)c1ccccc1CS(=O)(=O)NC(=O)Nc1nc(OC)cc(OC)n1 | inactive
COC(=O)c1ccccc1S(=O)(=O)NC(=O)Nc1nc(C)nc(OC)n1 | inactive
CNC(=O)CSP(=S)(OC)OC | inactive
O=[N+]([O-])/N=C1\NCCN1Cc1ccc(Cl)nc1 | inactive
ClC1C(Cl)C(Cl)C(Cl)C(Cl)C1Cl (centres undefined) | inactive
COP(=O)(OC)OC=C(Cl)Cl | inactive
Oc1ccc(Cl)cc1Cc1ccccc1 | inactive
O=S(=O)(O)C(F)(F)C(F)(F)C(F)(F)C(F)(F)C(F)(F)C(F)(F)C(F)(F)C(F)(F)F | inactive
O=S1OCC2C(CO1)C1(Cl)C(Cl)=C(Cl)C2(Cl)C1(Cl)Cl (centres undefined) | inactive
[2H]C1([2H])[n+]2ccccc2-c2cccc[n+]2C1([2H])[2H] | inactive
CNC(=O)Oc1cccc(N=CN(C)C)c1 | inactive
O=C(O)COc1ccc(Cl)cc1Cl | inactive
CCN(CC)C(=O)SCc1ccc(Cl)cc1 | inactive
N#CN | inactive
CC(C)(C)C(O)C(Oc1ccc(Cl)cc1)n1cncn1 (centres undefined) | inactive
CCOc1nc(NC)nc(NC(=O)NS(=O)(=O)c2ccccc2C(=O)OC)n1 | inactive
Cc1[nH]c(=O)n(C(C)(C)C)c(=O)c1Cl | inactive
